MCL1 BIM primary: disrupts human MCL1 binding to BIM-BH3 peptide; Q07820; GST-MCL1 / FITC-Bim-BH3 fluorescence polarization; inhibition, % at 10.9 µM; 320,000 compounds, 0.68% hits;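 active = inhibition above the mean inhibition of all tested compounds plus 3 SD, set per campaign, cut at about 40% in these data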;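 note: 0% = DMSO wells and 100% = unlabeled Bim-BH3 peptide control; higher means more loss of mP so more displacement of Bim peptide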
Target sequence (Q07820 whole entry, looked up): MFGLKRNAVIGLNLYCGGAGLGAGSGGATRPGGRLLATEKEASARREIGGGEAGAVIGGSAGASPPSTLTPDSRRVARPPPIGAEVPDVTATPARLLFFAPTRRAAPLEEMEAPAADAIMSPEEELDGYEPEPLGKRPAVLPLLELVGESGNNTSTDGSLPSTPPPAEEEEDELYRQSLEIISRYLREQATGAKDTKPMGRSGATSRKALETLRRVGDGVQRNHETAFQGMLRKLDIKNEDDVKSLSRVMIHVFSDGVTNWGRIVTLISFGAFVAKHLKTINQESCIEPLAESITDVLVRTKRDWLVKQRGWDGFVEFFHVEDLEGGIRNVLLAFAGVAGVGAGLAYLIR
GLD-1 TGE inh: GLD-1-TGE RNA interaction inhibition (C. elegans). Q17339. inhibition, % at 5.96 µM. purified GLD-1 + fluorescein TGE RNA, fluorescence polarization. 320,000 compounds, 0.44% hits;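 active = percent inhibition above a per-plate cutoff, the plate mean of test compounds plus 3 SD, cut at about 30% in these data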;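 note: 0% = DMSO wells with GLD-1 and probe and 100% = wells lacking GLD-1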
Bcl-xL primary: blocks human Bcl-xL binding to Bim BH3 peptide. Q07817. GST-Bcl-xL / FITC-Bim BH3 peptide fluorescence polarization. inhibition, % at 10.9 µM. 320,000 compounds, 0.7% hits;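 active = inhibition above the mean of all tested compounds plus 3 SD, cutoff set per campaign, cut at about 30% in these data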;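 note: 0% = DMSO wells and 100% = unlabeled Bim-BH3 peptide competitor; inhibitors lower millipolarization by displacing the labeled peptide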
Target sequence (Q07817 whole entry, looked up): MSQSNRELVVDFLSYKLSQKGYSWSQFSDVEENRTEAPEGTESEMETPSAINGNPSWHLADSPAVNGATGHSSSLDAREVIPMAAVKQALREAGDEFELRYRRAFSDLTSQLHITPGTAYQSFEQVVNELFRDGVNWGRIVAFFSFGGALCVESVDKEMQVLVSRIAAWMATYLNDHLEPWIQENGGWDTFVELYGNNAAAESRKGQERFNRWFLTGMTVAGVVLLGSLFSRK
Mcl1-Noxa inh: Mcl-1/Noxa interaction inhibition; Q07820; TR-FRET Mcl-1/Noxa peptide binding, 2 h; inhibition, % at 21.7 µM; 220,000 compounds, 1.5% hits; AID 1022;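 active = compounds that cut the protein-peptide binding signal by more than 50% relative to plate controls in a single-dose test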;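 note: His-tagged Mcl-1 with rhodamine Noxa BH3 peptide and terbium anti-His antibody; 0% = Mcl-1 plus Noxa peptide wells and 100% = peptide-only wells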
Bim-Mcl-1: disrupts Bim peptide binding to human Mcl-1. Bead-based flow cytometry, Bim peptide-Mcl-1 binding. inhibition, % at 10 µM. 190,000 compounds, 0.1% hits. AID 1009; in the data active = inhibition above about 40%;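 note: 0% = no compound tracer wells and 100% = peptide blocker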
Mcl1 Bid PPI: Mcl-1/Bid interaction inhibition. AID 1021. Q07820. inhibition, % at 21.7 µM. 220,000 compounds, 0.97% hits. TR-FRET Mcl-1/Bid-Dy647 peptide binding, 1536-well;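 active = compounds that cut the binding signal by more than half at the single screening dose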;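 note: His-tagged Mcl-1 with europium anti-His antibody binding Bid BH3 peptide; 0% = Mcl-1 plus peptide wells and 100% = peptide-only wells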
* = called active by the depositor; nt = no result shown. Shown are actives, neighbours in structure and some others; about 2.3% of the full set was active somewhere.

SMILES	MCL1 BIM primary	GLD-1 TGE inh	Bcl-xL primary	Mcl1-Noxa inh	Bim-Mcl-1	Mcl1 Bid PPI
CC(C)c1ccc(NC2CCCN(C(=O)c3n[nH]c4c3CCC4)C2)cc1 (centres undefined)	7	3	4	nt	nt	nt
CCOc1cc(/C=N/NC(=O)c2ccc(-c3csc(Nc4ccc(C)cc4)n3)cc2)ccc1OCC(=O)O	nt	nt	nt	86*	1	-2
COc1ccc(NS(=O)(=O)c2ccc(N3CCCC3)c(NC(=S)Nc3cccc(S(=O)(=O)N(C)C)c3)c2)cc1	5	-1	9	62*	-8	-17
CCCCCC1CCC(c2ccc(/C(N)=N/O)cc2)CC1 (centres undefined)	-5	-9	0	3	nt	-2
C[C@H](CO)N1C[C@H](C)[C@@H](CN(C)C(=O)NC2CCCCC2)Oc2ccc(NC(=O)Nc3ccccc3)cc2C1=O	nt	5	nt	nt	nt	nt
FC(F)(F)c1ccccc1CN1CCC(Cc2ccccc2)CC1	15	8	1	nt	nt	nt
CCN(C(=O)COC(=O)C1CCN(S(=O)(=O)c2ccc3c(c2)OCCO3)CC1)C1CCS(=O)(=O)C1 (centres undefined)	-8	4	-7	nt	nt	nt
COc1ccc(-c2nnc(SCc3ccc(C(=O)O)cc3)n2N)cc1	-10	-8	-10	8	nt	-10
Cc1cc(N2CC(C)OC(C)C2)n2cc(-c3ccccc3)nc2n1 (centres undefined)	-3	4	-1	34	0	80*
Cc1ccc(O)c(N=Cc2cc(Cc3ccccc3)cc([N+](=O)[O-])c2O)c1	nt	nt	nt	56*	-1	-89
CN(C)c1ccc(C(=O)Nc2nnc(-c3ccc(Cl)cc3)o2)cc1	15	4	2	69*	0	48
COc1c(-c2ccc(O)c(O)c2)oc2cc(O)cc(O)c2c1=O	-5	10	0	56*	nt	-61
CCn1c(SCC(=O)NC(=O)NCc2ccco2)nc2sc(C)c(C)c2c1=O	26	0	11	55*	-1	-6
CCCOc1ncnc2c1[nH]c1ccc(OC)cc12	0	-1	11	12	nt	-2
N#Cc1c2ccc(OCC(=O)NCc3ccco3)cc2n2ccccc12	7	5	8	nt	nt	nt
COc1ccc(NCc2cc3cc(OC)ccc3[nH]c2=O)cc1	19	1	16	11	1	-28
Cc1cccc(CC(=O)N2CCC(N3CCC(C(=O)N4CCOCC4)CC3)CC2)c1	10	5	2	10	-4	-51
Cc1ccccc1-n1nc2c(c1NC(=O)CC(C)C)CS(=O)C2 (centres undefined)	-13	-8	-1	nt	nt	nt
COc1cc(/C=N/Nc2ccc(F)cc2F)cc(OC)c1O	26	6	17	62*	9	-76
O=[N+]([O-])c1cc(Oc2cccnc2)cc([N+](=O)[O-])c1	5	4	2	-9	-6	10
CCCCCCc1cc2cc(S(=O)(=O)c3ccc(Cl)cc3)c(=O)oc2cc1O	-3	30	1	2	0	7
C/C(=N/NC(=O)c1cc(-c2cccc([N+](=O)[O-])c2)n[nH]1)c1cccc(O)c1	-2	-1	-2	5	nt	-10
CC[n+]1c(/C=C/C=C/N(C(C)=O)c2ccccc2)sc2cc(OC)ccc21	-43	24	1	4	-4	-46
COc1ccc(-n2c(=O)c3ccccc3n(Cc3ccccc3F)c2=O)cc1OC	3	3	1	4	1	-8
CC(NC(=O)c1cc(F)c(F)cc1Cl)C1CC2CCC1C2 (centres undefined)	39	0	41*	nt	nt	nt
SMILES	MCL1 BIM primary	GLD-1 TGE inh	Bcl-xL primary	Mcl1-Noxa inh	Bim-Mcl-1	Mcl1 Bid PPI
N=c1cc(C2(O)CCCCC2)n2c(nc3ccccc32)s1	2	-9	-2	0	2	98*
Cc1cccc2c(N=O)c(O)[nH]c12	2	-6	9	55*	nt	-50
Cc1cccn2c(=O)c3cc(C(=O)N(C)C)n(C)c3nc12	30	10	32*	9	0	-26
CN(C)c1ccc(C(CC(=O)O)NC(=O)c2ccc(Cl)cc2)cc1 (centres undefined)	2	8	2	52*	2	-91
COc1ccccc1N1CCN(C2=Nc3cccc4cccc2c34)CC1	2	8	3	14	-2	-9
Cc1nc2ccccc2[nH]c1=O	8	6	5	12	nt	59*
Nc1nc(-c2ccco2)c(-c2ccco2)s1	25	2	18	42	-3	-35
COCc1nnc(NC(=O)c2c(-c3c(Cl)cccc3Cl)noc2C)s1	-16	-7	-3	nt	nt	nt
COc1cccc2sc3ccc(NCCC4CCCN4C)cc3c(=O)c12 (centres undefined)	30	36*	33*	nt	nt	nt
CCC(=O)OC1(C)C(=O)C=C2C=C(c3ccsc3)OC=C2C1=O (centres undefined)	36	18	25	68*	nt	4
Cc1ccc(NC(=O)Cn2c(O)c(N=NC(=O)c3cc4ccccc4cc3O)c3ccccc32)cc1	-9	6	-1	99*	5	80*
Cc1cc(NC(=O)c2ccc(Cl)cc2)cc(C)c1OCC(=O)N1CCOCC1	4	-2	1	nt	nt	nt
COc1ccc(OCCCC(=O)OC(C)C(=O)Nc2ccc(C)cc2)cc1 (centres undefined)	-3	-2	-1	nt	nt	nt
O=C(O)c1cc2nc3c(c(C(F)(F)F)n2n1)CCc1ccccc1-3	15	-9	15	2	1	-25
CCN(CC(=O)Nc1ccc2c(c1)OCCO2)C(=O)/C=C/c1cccc(C(F)(F)F)c1	nt	6	nt	nt	nt	nt
COc1ccc(Nc2ncc(C(=O)N3CCN(c4ccc(F)cc4)CC3)c3ccccc23)cc1	-5	3	1	12	0	99*
CCOc1ccc(N(CC(=O)Nc2c(C)n(C)n(-c3ccccc3)c2=O)S(=O)(=O)c2ccccc2)cc1	-3	-3	0	3	-2	-48
O=C(NCc1ccccc1CN1CCCC1)c1cc2cc(Cl)ccc2o1	9	4	0	nt	nt	nt
COc1ccc(S(=O)(=O)N(C)C2(C)CCS(=O)(=O)C2)cc1OC (centres undefined)	5	8	3	nt	nt	nt
O=C(NCCCc1ccccc1)c1cc(COc2ccc(F)cc2Cl)on1	34	14	35*	nt	nt	nt
CN(C(=O)NC1CCCCC1)c1ccccc1	2	7	5	-7	51*	-25
CCOc1ccc(C(Nc2cccnc2)c2cc(Cl)c3cccnc3c2O)cc1 (centres undefined)	28	-6	17	96*	-5	95*
CCOC(=O)C1(C)NC(c2ccc(OC)c(OC)c2)C2C(=O)N(CC)C(=O)C21 (centres undefined)	-1	-1	5	6	-1	3
N#Cc1nc(-c2ccc(Cl)cc2)oc1NCC1CCCO1 (centres undefined)	2	5	-10	8	-1	-24
Cc1ccc(C)c(NC(=O)C2CCCN2/C=C/C(=O)C(F)(F)F)c1 (centres undefined)	-5	-2	2	-7	-2	72*
COc1ccccc1Nc1nn2c(=O)c3ccc(C(=O)N4CCCC(C)C4)cc3nc2s1 (centres undefined)	-3	2	2	nt	nt	nt
Cc1ccc(C)c(NS(=O)(=O)c2ccc(OCC(=O)N3CCCC3)cc2)c1	2	-1	-2	9	-4	-28
O=C(CCCCCCCC(=O)c1ccccc1)c1ccccc1	-5	1	-9	10	-1	-13
COc1ccccc1CNC(=O)Cn1cc(Br)ccc1=O	2	4	1	nt	nt	nt

Screening data deposited in PubChem BioAssay by several laboratories.
